BRCA1 expr up – BRCA1 expression activation; AID 624202; MCF7-BRCA1-FFLuc reporter, luminescence, 48 h; response scale: scaled: vehicle 0%, 10 µM genistein 100%; Potency, µM (top dose mostly 46.1 µM), most hits filed as activators; hit rate 1.1% among 380,000; note: nearly all actives have a fitted effect of over 80% in size
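MCF7-BRCA1-FFLuc, 2000 cells/well; 2 h attach, 37 °C/5% CO2; compound 48 h; luciferase substrate 15 min; luminescence end-point. Norm. to genistein 10 microM max activation and DMSO; concentration-response curves fitted.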
IL2 activator – activators of IL-2 | IL-2 activation reporter assay, cell-based qHTS; stimulated with anti-CD3/CD4/CD28 beads; in transgenic mouse T cells | activation, % (series mostly up to about 46 µM) | hit rate 0.065% among 360,000; in the data active = activation above about 50%; inconclusive = mostly about 30% to 49%
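Readout is EGFP and DsRed signal by fluorescent plate cytometry after 18 h at 37 degrees C. Transgenic mouse T cells (750/well) received compound for 60 min before bead stimulation (anti-CD3, anti-CD4, anti-CD28); memory T cells served as non-tolerant control.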
ELG1 DNA repair – inhibitors of ELG1-dependent DNA repair in HEK293T cells; HEK293T ELG1-luciferase reporter, luminescence, 16 h; DNA damage induced by 5-fluorouridine; Potency, µM (doses to about 46.1 µM), hits mostly inhibitors; hit rate 2.3% among 330,000; note: nearly all actives have a fitted effect of over 55% in size
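In this reporter screen, reduction of luminescence relative to DMSO vehicle indicated activity. Compounds and 5-fluorouridine were added together to 2,000 cells per well, incubated for 16 hr at 37 °C, then developed with ONE-Glo.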
Nrf2 activator – Nrf2 pathway activation | Potency, µM (titrated, usually from 46.1 µM), actives largely listed as activators | hit rate 0.31% among 410,000 | AID 624171 | AREc32 ARE-luciferase reporter (MCF7-derived line), luminescence, 24 h; note: nearly all actives have a fitted effect of over 65% in size
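Reporter line AREc32 (ARE-Fluc), seeded overnight in OPTI-MEM with 5% FBS; compound pin-transferred, 24 hr at 37 deg C, 5% CO2; luminescent read-out.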
Numbers stand for hits; [ ] = remark or other dose. An excerpt weighted towards active compounds, which were near 3.1% of everything screened. Unless noted, calls come from the whole dose curve; as a rule, active = well fitted curve in the direction sought with a large enough effect; inconclusive = small, poorly fitted or top-dose-only effect, or another doubt; inactive = no such curve, though single readings can be large; an effect the other way counts as inactive or inconclusive.

`COc1cc(NC(=O)COCc2cc(-c3ccc(F)cc3)on2)cc(OC)c1OC` gave Nrf2 activator inactive.
CCC(C)NC(=O)c1cc2n(n1)CCCN(Cc1ccc(C)cc1)C2=O (stereo unspecified) was read as Nrf2 activator inactive.
Screening COC(=O)c1ccc(COc2cc(O)c3c(c2)OC(C)(C)CC3=O)cc1 returned BRCA1 expr up inactive, IL2 activator inactive, ELG1 DNA repair inactive and Nrf2 activator inactive.
Screening CC(C)c1ccc(C2CC(=O)c3cnc(NC(=O)c4ccco4)nc3C2)cc1 (stereo unspecified) returned BRCA1 expr up 10µM, IL2 activator inactive, ELG1 DNA repair inconclusive and Nrf2 activator inactive.
Screening COc1cccc(NC(=O)CSc2nc3c(oc4ccccc43)c(=O)n2Cc2ccco2)c1 returned BRCA1 expr up inactive and Nrf2 activator inactive.
For CCN(CC)S(=O)(=O)c1ccc2c(c1)N(CC(=O)Nc1cccc(C#N)c1)C(=O)CO2 the results were Nrf2 activator inactive.
Screening O=C(Nc1cccc(C(F)(F)F)c1)c1cc(S(=O)(=O)N2CCCC2)c[nH]1 returned BRCA1 expr up inactive and Nrf2 activator inactive.
CN1CCN(C(=O)c2cc(COc3ccccc3)on2)[C@@H](c2ccccc2)C1 was read as BRCA1 expr up 5µM, IL2 activator inactive, ELG1 DNA repair inconclusive and Nrf2 activator inactive.
For CCCc1nnc(NC(=O)CCC(=O)N2CCN(Cc3ccc(OC)c(F)c3)CC2)s1 the results were BRCA1 expr up inactive, IL2 activator inactive, ELG1 DNA repair inactive and Nrf2 activator inactive.
Screening COc1ccccc1Nc1nc(NCc2ccco2)nc(N)c1[N+](=O)[O-] returned BRCA1 expr up inactive, IL2 activator inactive, ELG1 DNA repair 18.3µM and Nrf2 activator inactive.
For COc1ccc(CNC(=O)COC(=O)c2n[nH]c3ccccc23)cc1OC the results were BRCA1 expr up inactive, IL2 activator inactive, ELG1 DNA repair 16µM and Nrf2 activator inactive.
`COc1ccc(-c2cc(=O)c3cc(OC)ccc3o2)cc1` gave BRCA1 expr up inconclusive, IL2 activator inactive, ELG1 DNA repair inconclusive and Nrf2 activator inactive.
CN(C)c1ccc2nc3ccc(=O)cc-3sc2c1 was read as BRCA1 expr up inactive, IL2 activator inactive and Nrf2 activator inactive.
CCc1nc(CN2CCN(c3cc(C(F)(F)F)ccn3)CC2)c(C)[nH]1 was read as BRCA1 expr up inactive, IL2 activator inactive, ELG1 DNA repair 7.3µM and Nrf2 activator inactive.
Cc1nn(C)c(C)c1/C=C/C(=O)O was read as BRCA1 expr up inactive, IL2 activator inactive, ELG1 DNA repair inactive and Nrf2 activator inactive.
COC(=O)c1ccc(COC(=O)CNC(=O)c2ccc(OC)cc2)cc1 was read as BRCA1 expr up 5.01µM, IL2 activator inactive, ELG1 DNA repair inconclusive and Nrf2 activator inactive.
For O=C1c2ccccc2NC2(CCCCC2)N1c1ccc(O)cc1 the results were BRCA1 expr up 11.2µM, IL2 activator inactive, ELG1 DNA repair inconclusive and Nrf2 activator inactive.
CN(C)c1ccc2nc3ccc(=[N+](C)C)cc-3sc2c1 was read as BRCA1 expr up inactive, IL2 activator inactive, ELG1 DNA repair 0.73µM and Nrf2 activator inactive.
Cc1[nH]c(=O)c(C(=O)/C=C/c2ccccc2F)c2c1CCCC2 was read as BRCA1 expr up inactive, IL2 activator inactive, ELG1 DNA repair 15µM and Nrf2 activator inconclusive.
Screening CCOC(=O)c1c(NC(=O)COc2cccc3c2CCN(C)C3=O)sc2c1CCC2 returned BRCA1 expr up inactive, IL2 activator inactive, ELG1 DNA repair 18.4µM and Nrf2 activator inactive.
For c1ccc(-c2noc(-c3cccnc3)n2)cc1 the results were BRCA1 expr up inactive, IL2 activator inactive and Nrf2 activator 3.16µM.
Screening CC1(C(=O)NCCCN2CCCC2=O)CCN1CCc1ccccc1 (stereo unspecified) returned BRCA1 expr up inactive, IL2 activator inactive and Nrf2 activator inactive.
COc1cc(/C=C/c2ccc3cccc(O)c3n2)ccc1O was read as BRCA1 expr up 11µM, IL2 activator inactive, ELG1 DNA repair inconclusive and Nrf2 activator inconclusive.
COc1ccc(-c2sc3ccc(OC)cc3c2C#Cc2cncn2C)cc1 was read as BRCA1 expr up inactive, IL2 activator inactive, ELG1 DNA repair 5.8µM and Nrf2 activator inactive.
`CC1CCc2c(sc(NC(=O)c3cccs3)c2C(=O)O)C1` (stereo unspecified) gave BRCA1 expr up inactive, IL2 activator inactive, ELG1 DNA repair inactive and Nrf2 activator inactive.
O=C(Nc1nc(-c2ccc(-c3ccccc3)cc2)cs1)C1=COCCO1 was read as BRCA1 expr up inactive, IL2 activator inactive, ELG1 DNA repair inconclusive and Nrf2 activator inactive[9.22 µM].
Screening O=C(O)/C=C/c1ccc([N+](=O)[O-])o1 returned BRCA1 expr up inactive, IL2 activator inactive, ELG1 DNA repair inconclusive and Nrf2 activator inconclusive.
`COc1ccc(NC(=O)CN(C)C(=O)c2cc(-c3ccc(Cl)cc3)nc3ccccc23)cc1` gave BRCA1 expr up inactive, IL2 activator inactive, ELG1 DNA repair inconclusive and Nrf2 activator inactive.
For Cc1cccc(Oc2nc3ccccn3c(=O)c2/C=C(\C#N)c2nc3ccccc3s2)c1C the results were Nrf2 activator inactive.
Cc1occc1C(=O)NNC(=O)C1CCCC1 was read as BRCA1 expr up inactive, IL2 activator inactive, ELG1 DNA repair inactive and Nrf2 activator inactive.
For C/C(=N\NC(=S)Nc1ccc(C)c(C)c1)c1ccc(N2CCOCC2)cc1 the results were BRCA1 expr up inactive, IL2 activator inactive, ELG1 DNA repair 23µM and Nrf2 activator inactive.
CSc1ccccc1OCc1cc(C(=O)N2CCN(C)C(c3ccccc3)C2)no1 (stereo unspecified) was read as BRCA1 expr up inactive, IL2 activator inactive and Nrf2 activator inactive.
`COc1ccc(-c2csc3ncnc(N4CCN(S(=O)(=O)c5ccc(Cl)s5)CC4)c23)cc1` gave BRCA1 expr up inactive, IL2 activator inactive, ELG1 DNA repair 8.2µM and Nrf2 activator inactive.
Screening Cc1ccc(C)c(S(=O)(=O)c2nnn3c2nc(Nc2ccc(F)c(Cl)c2)c2sccc23)c1 returned Nrf2 activator inactive.
COc1ccc(Cl)cc1C(=O)Nc1ccccc1N1CCN(C(=O)C(C)C)CC1 was read as BRCA1 expr up inactive, IL2 activator inactive, ELG1 DNA repair inconclusive and Nrf2 activator inactive.
For Cc1ccc(N2CCN(C(=O)C3CCN(S(=O)(=O)c4ccc5c(c4)oc(=O)n5C)CC3)CC2C)cc1 (stereo unspecified) the results were BRCA1 expr up inactive and Nrf2 activator inactive.
`CCCCC(=O)N1CCc2cc(OC)c(OC)cc2C1COc1ccc(C(=O)OCC)cc1` (stereo unspecified) gave BRCA1 expr up inactive and Nrf2 activator inactive.
Screening CCOC(=O)c1ccc(NC(=O)c2nn(C)cc2Br)cc1 returned BRCA1 expr up 5µM, IL2 activator inactive, ELG1 DNA repair inconclusive and Nrf2 activator inactive.
`Cc1ccc(-c2cc(C(=O)Nc3cc(C)ccc3O)no2)cc1` gave BRCA1 expr up 1.1µM, IL2 activator inactive, ELG1 DNA repair inconclusive and Nrf2 activator inactive.
Screening CC[C@H](C)C(C(=O)N1CCN(C(=O)OC(C)(C)C)CC1)n1cc(C(CC(C)C)NC(=O)OC(C)(C)C)nn1 (stereo partly specified) returned BRCA1 expr up inactive, IL2 activator inactive, ELG1 DNA repair inconclusive and Nrf2 activator inactive.
